Screening data deposited in PubChem BioAssay by National Center for Advancing Translational Sciences (NCATS).
Compounds with a hit are over-represented: about 2.5% of the library has one in this group of screens.
D2 PAM-1: HTS Assay for Positive Allosteric Modulators of the Human D2 Dopamine Receptor: Primary Screen for Potentiators; D(2) dopamine receptor (Homo sapiens), P14416; HEK293 T-REx D2, calcium flux, EC20 dopamine potentiation; potentiation, % at 10 µM; 340,000 tested, 0.34% active; AID 485347, 2010;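 active = potentiation over 3 SD above the plate norm, cut at about 30% in these data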; also: 0% is about no effect
Target sequence (P14416 whole entry, looked up): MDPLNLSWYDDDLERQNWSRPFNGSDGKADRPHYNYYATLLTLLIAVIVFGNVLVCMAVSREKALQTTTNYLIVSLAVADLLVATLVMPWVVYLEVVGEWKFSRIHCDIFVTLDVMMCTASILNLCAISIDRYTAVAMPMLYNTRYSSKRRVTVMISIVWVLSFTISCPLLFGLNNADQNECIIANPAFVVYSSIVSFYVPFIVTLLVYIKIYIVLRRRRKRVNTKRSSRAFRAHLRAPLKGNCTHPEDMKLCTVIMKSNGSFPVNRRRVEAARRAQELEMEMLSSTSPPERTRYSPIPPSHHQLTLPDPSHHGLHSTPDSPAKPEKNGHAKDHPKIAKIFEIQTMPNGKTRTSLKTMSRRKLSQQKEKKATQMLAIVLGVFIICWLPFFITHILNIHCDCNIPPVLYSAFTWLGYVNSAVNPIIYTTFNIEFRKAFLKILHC
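Cells plated with tetracycline inducer and held overnight at 30 C; calcium dye loaded 30–90 min at room temperature; baseline taken, compound added and read 180 s; EC20 dopamine then added and read 180 s.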
D2 antagonist: HTS Assay for Allosteric Antagonists of the Human D2 Dopamine Receptor: Primary Screen for Antagonists; HEK293 TREx D2 cells, calcium flux, dopamine EC80; AID 485344, 2010; D(2) dopamine receptor (Homo sapiens), P14416; inhibition, % at 10 µM; 340,000 tested, 2% active; in the data active = inhibition above about 30%; inactive = below that, where a call was filed; also: 0% is about no effect
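Antagonism is scored as inhibition of an EC80 dopamine-evoked calcium signal in a force-coupled, tetracycline-inducible HEK293 T-REx D2 line, with compound present 180 s before agonist.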
Anesthetic bind: qHTS Assay for Identification of Novel General Anesthetics; AID 485281, 2010; Potency, µM (series often up to 77.5 µM), inactives show at the top dose activity change, negative = displacement, most hits filed as inhibitors; 350,000 tested, 0.074% active; Ferritin light chain (Equus caballus), P02791; apoferritin/1-aminoanthracene competitive binding, fluorescence; active = well fitted inhibition curve with a large enough effect; inconclusive = small, poorly fitted or top-dose-only effect; inactive = no such curve, though single readings can be large or run the other way; also: potency is read from the fitted curve at half-maximal effect; % is scaled to controls: 0 for no effect and ±100 for the full control effect; nearly all actives have a fitted effect of over 20% in size
Target sequence (P02791 2-175 limits assumed): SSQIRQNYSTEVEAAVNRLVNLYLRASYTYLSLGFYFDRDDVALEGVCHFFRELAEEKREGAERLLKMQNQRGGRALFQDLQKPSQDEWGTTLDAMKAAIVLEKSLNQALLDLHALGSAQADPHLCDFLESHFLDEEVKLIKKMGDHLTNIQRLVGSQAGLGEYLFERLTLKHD
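Steps: apoferritin (10 uM) was premixed with half-saturated 1-AMA in PBS, compounds were pin-transferred, plates stood 10 min at room temperature, fluorescence was read at 380/535 nm, and curves were fitted with a Hill equation.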
D2 ag-1: Beta-Arrestin HTS for Positive Allosteric Modulators of the Human D2 Dopamine Receptor: Agonists; activation, % (no concentration beside the values); AID 624465, 2012; 360,000 tested, 0.084% active; DiscoveRx PathHunter D2 beta-arrestin, luminescence, 90 min; 100% = 57 uM dopamine signal; D(2) dopamine receptor (Homo sapiens), P14416; in the data active = activation above about 40%; inconclusive = between about 15% and that limit
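Agonist mode: compounds alone added to overnight-plated D2 PathHunter cells for 90 min at 37 C, with 57 uM final dopamine (EC100) defining full response. Beta-arrestin recruitment detected by chemiluminescent reagent, read after 1 h at ambient temperature.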
D2 PAM-2: Beta-Arrestin HTS for Positive Allosteric Modulators of the Human D2 Dopamine Receptor: Potentiators | D(2) dopamine receptor (Homo sapiens), P14416 | DiscoveRx D2 beta-arrestin cells, luminescence, 90 min; 100% = 57 uM dopamine signal | potentiation, % (concentration not given with the values) | 360,000 tested, 0.23% active | AID 624464, 2012; in the data active = potentiation above about 50%; inconclusive = mostly about 30% to 49%
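PathHunter D2 cells, attached overnight at 37 deg C, received compound in DMSO plus dopamine at EC20 (50 nM final) for 90 min at 37 deg C. Beta-arrestin recruitment was read as luminescence after 1 h with detection reagent at ambient temperature.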
D2 ag-2: HTS Assay for Allosteric Agonists of the Human D2 Dopamine Receptor: Primary Screen for Agonists; HEK293 T-REx D2 cells, calcium flux agonist mode; activation, % at 2 µM; 340,000 tested, 0.53% active;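 active = activation over 3 SD above normal in the single-dose calcium agonist read, cut at about 30% in these data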; also: 0% is about no effect
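HEK293 Trex D2 cells, tetracycline-induced, o/n 30 C 5% CO2; no-wash Ca dye, RT 30–90 min; 10-cycle baseline, 23 nl cpd added, kinetic Ca read 180 s; agonist hits = positive Ca response.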
* = called active by the depositor; ? = inconclusive; · = no result shown.

SMILES | D2 PAM-1 | D2 antagonist | Anesthetic bind | D2 ag-1 | D2 PAM-2 | D2 ag-2
COC(=O)C1=CN(Cc2ccc(OC)c(OC)c2)C=C(C(=O)OC)C1c1ccccc1F | 13 | 6 | 226% | 11 | ? | 1
Cc1cc(C(=O)OCC(=O)NCCc2ccc(S(N)(=O)=O)cc2)c2ccccc2n1 | 0 | 38* | · | -2 | -4 | 0
O=C(NN1C(=O)/C(=C/c2cc([N+](=O)[O-])ccc2O)SC1=S)c1ccccc1O | -9 | -2 | · | · | · | 1
CCCNS(=O)(=O)c1ccc(OCC(=O)OC)cc1 | -6 | 6 | -10% | 2 | 9 | 1
NC(N)=NCCCC(NC(=O)c1ccccc1)C(=O)Nc1ccc2ccccc2c1 (configuration not stated) | -16 | 54* | · | -3 | -32 | 1
O=C(NCc1ccccc1)c1ccc(F)c(F)c1 | -3 | -6 | -5% | -2 | -1 | 0
COc1ccc(CCNC(=O)c2cn(C)c3ccc(S(=O)(=O)N4CCOCC4)cc3c2=O)cc1OC | 6 | 40* | -15% | 1 | -3 | -3
Cn1cc(CN2CCN(c3ccccc3)CC2)c2ccccc21 | -16 | 81* | -9% | 7 | -10 | 74*
Cn1c(=O)[nH]c(=O)c2c1ncn2CCN1CCOCC1 | 6 | 38* | -1% | -1 | -18 | 0
CCN1CCCC1CNC(=O)c1ccc(N2CCOCC2)c(NS(=O)(=O)c2ccc(OC)cc2)c1 (configuration not stated) | -13 | 33* | -14% | -1 | -17 | 0
COc1cccc(NC(=O)[C@H](Cc2ccccc2)NC(=O)[C@@H]2Cc3ccccc3CN2)c1 | 6 | 35* | -21% | -1 | -11 | 0
Nc1c(Cl)ncnc1NCc1ccccc1 | · | 56* | -5% | 4 | -2 | ·
CCN1CCN(C(=O)c2cccc(OC3CCN(S(=O)(=O)N(C)C)CC3)c2)CC1 | 36* | 2 | -12% | -6 | -12 | 1
Cc1cc(/C=N/NC(N)=S)c(O)c(/C=N/NC(N)=S)c1 | 8 | -14 | 76% | -6 | -8 | 45*
c1ccc(CNc2ccccn2)cc1 | -2 | -6 | 1% | 1 | -14 | 0
CC(=O)NS(=O)(=O)c1cccnc1Nc1ccc(Cl)c(Cl)c1 | 2 | -17 | -15% | -2 | 12 | 0
CCOC(=O)c1ccc2c(c1)N(C(CC)C(=O)Nc1ccccc1OC)C(=O)c1ccccc1S2 (configuration not stated) | -5 | · | 3% | · | · | 1
Cc1ccc(NS(=O)(=O)c2ccc3c(c2)CCC(=O)N3)cc1 | -25 | 65* | · | 3 | -2 | 1
O=[N+]([O-])c1cc(-c2ccc(/C=N/c3nc4ccccn4c3-c3ccco3)o2)ccc1Cl | 4 | 10 | ? | 8 | 70* | 0
O=C1Cc2cc(S(=O)(=O)NCc3ccccc3Cl)cc3c2N1CCC3 | 34* | 11 | -20% | -2 | -3 | 0
CCCCC(=O)Nc1ccc2oc(-c3cccnc3)nc2c1 | -7 | 5 | -16% | -3 | 13 | -1
O=C(CCS(=O)(=O)c1cccc2nonc12)NC1CCCCCC1 | 0 | -14 | -5% | -1 | -3 | 0
COc1ccc(OCC(=O)Nc2ccccc2C(=O)N2CCOCC2)cc1 | 36* | -15 | 3% | -5 | -5 | -1
Cc1nc(Oc2ccccc2)c2ccsc2n1 | 30* | 5 | 2% | -3 | -7 | -2
COCc1cc(CN2CCN(CCCc3ccccc3)C(CCO)C2)ccc1OC (configuration not stated) | -7 | 8 | 2% | -2 | -12 | 1
SMILES | D2 PAM-1 | D2 antagonist | Anesthetic bind | D2 ag-1 | D2 PAM-2 | D2 ag-2
CC(=O)Nc1ccc(NC(=O)C2c3ccccc3Oc3ccccc32)cc1 | 4 | -11 | -1% | -1 | 4 | 0
Cc1sc2nc(SCC(N)=O)n(-c3ccccc3)c(=O)c2c1C | 22 | 3 | -1% | -1 | -6 | 0
COC(=O)c1ccc2c(C)c(C(C)(C)O)[nH]c2c1 | -9 | 45* | 25% | 3 | 3 | 0
O=C(Nc1ccc(S(=O)(=O)NC2=NCCCCC2)cc1)c1ccc([N+](=O)[O-])s1 | -3 | -20 | · | 7 | 68* | 0
Cn1c(=O)oc2cc(S(=O)(=O)NCCN3CCCCCC3)ccc21 | -9 | 15 | -9% | 0 | 9 | 1
Clc1ccc(Cl)c(OCCCCNCc2ccccc2)c1 | -19 | 18 | -16% | -6 | -27 | 2
COc1nc(-c2ccc(C)cc2)ccc1-c1noc(-c2ccc(C(C)(C)C)cc2)n1 | -10 | · | -6% | · | · | 0
CC1CN(c2c3c(nc4ncnn24)CCCC3)CC(C)O1 (configuration not stated) | 32* | -2 | 0% | -3 | -22 | 1
CCOc1ccccc1NC(=O)CSc1ccc([N+](=O)[O-])cc1 | -14 | 41* | -16% | -3 | -5 | 0
CC(C)OC(=O)c1c2c(n3ccccc13)C(=O)c1ccccc1C2=O | 7 | 5 | 4% | ? | 28 | 69*
CCOc1ccc(CCNC(=O)C2CC(=O)N(Cc3ccc(OC)cc3)C2)cc1OCC (configuration not stated) | 24 | -25 | -5% | 6 | 2 | 0
CN(C)CCN(Cc1ccco1)C(=O)c1cc2c(Cl)nc3ccccc3c2s1 | 16 | 9 | -12% | -2 | -6 | 5
Cc1c(C(=O)NC2CC2)oc2ccccc12 | 13 | -20 | · | -3 | 0 | 0
